Source: PubChem BioAssay (Tox21)
Where “and” joins values, the source holds several entries; their conditions need not be identical. Equal entries are not always repeated. Inconclusive results are not listed. Where a call stands in place of a potency, no number is given. Some structures have more than one record in an assay (separate samples or runs), and their calls can disagree. Calls of active or inactive are those of the source. Unless noted, calls follow the shape of the dose curve; as a rule, active = well fitted curve in the direction sought with a large enough effect in the repeat runs; inconclusive = weak or mixed curves; inactive = no such curve, though single readings can be large; an effect the other way counts as inactive or inconclusive.

Legend:
[1] = Caspase-3/7 induction in HepG2 cells by small molecules, qHTS cell viability counter screen (AID 1346981); also: series mostly up to about 92 µM; nearly all actives have a fitted effect of over 30% in size
How it was run: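 Multiplexed with the caspase-3/7 assay: HepG2 cells, 16 hr compound treatment, CellTiter-Fluor viability detection by fluorescence.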

[2] = molecular target: Nuclear receptor subfamily 1 group I member 2 (Homo sapiens) (UniProt O75469); test: Human pregnane X receptor (PXR) small molecule agonists, qHTS assay (AID 1346982); also: nearly all actives have a fitted effect of over 35% in size; also: potency is read from the fitted curve at half-maximal effect
Chain of Nuclear receptor subfamily 1 group I member 2 (Homo sapiens) (O75469 whole entry, looked up): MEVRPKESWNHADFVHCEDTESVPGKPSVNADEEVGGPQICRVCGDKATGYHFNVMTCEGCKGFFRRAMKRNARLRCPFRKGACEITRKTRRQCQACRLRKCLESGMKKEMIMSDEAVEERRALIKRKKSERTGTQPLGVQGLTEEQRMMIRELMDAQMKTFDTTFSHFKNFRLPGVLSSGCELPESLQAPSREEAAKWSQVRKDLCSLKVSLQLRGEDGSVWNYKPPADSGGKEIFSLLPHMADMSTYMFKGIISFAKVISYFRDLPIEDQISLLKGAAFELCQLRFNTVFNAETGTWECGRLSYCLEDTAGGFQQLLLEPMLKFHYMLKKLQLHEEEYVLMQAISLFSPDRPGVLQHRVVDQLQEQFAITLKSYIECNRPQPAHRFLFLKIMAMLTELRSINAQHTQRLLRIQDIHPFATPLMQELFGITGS
How it was run: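 We seeded PXR-Luc HepG2 cells in assay medium containing 5% charcoal-stripped FBS, added compounds 5 hr later, incubated 24 hr, and read luminescence with ONE-Glo reagent.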

[3] = molecular target: Nuclear receptor subfamily 1 group I member 2 (Rattus norvegicus) (UniProt Q9R1A7); test: Rat pregnane X receptor (rPXR) activation by small molecules, qHTS assay (AID 1346983); conditions: rPXR luciferase reporter cells, One-Glo luminescence, 24 h; stronger effect = higher value; also: nearly all actives have a fitted effect of over 20% in size
Chain of Nuclear receptor subfamily 1 group I member 2 (Rattus norvegicus) (Q9R1A7 whole entry, looked up): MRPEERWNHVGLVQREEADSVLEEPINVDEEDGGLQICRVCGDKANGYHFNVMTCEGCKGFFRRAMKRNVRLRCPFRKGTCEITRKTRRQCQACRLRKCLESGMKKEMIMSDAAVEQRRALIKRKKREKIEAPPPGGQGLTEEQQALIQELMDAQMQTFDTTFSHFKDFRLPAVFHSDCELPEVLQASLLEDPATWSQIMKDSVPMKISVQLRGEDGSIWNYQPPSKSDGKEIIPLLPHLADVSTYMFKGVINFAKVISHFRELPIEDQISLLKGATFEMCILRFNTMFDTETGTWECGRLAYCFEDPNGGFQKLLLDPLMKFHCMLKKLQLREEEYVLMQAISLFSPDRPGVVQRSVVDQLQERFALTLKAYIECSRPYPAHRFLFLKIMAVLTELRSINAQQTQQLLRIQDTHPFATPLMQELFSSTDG
How it was run: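 Luminescent readout (One-Glo luciferase, 30 min room temperature) followed 24 hr compound treatment at 37 C of rPXR cells plated 2,000 per well and preincubated 5hr; qHTS format with compounds delivered in DMSO.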

[4] = molecular target: Acetylcholinesterase (Homo sapiens) (UniProt P22303); test: Acetylcholinesterase (AChE) small molecule antagonists: colormetric cell-based qHTS assay (AID 1347395; calls by dose curve; also: nearly all actives have a fitted effect of over 30% in size)
Chain of Acetylcholinesterase (Homo sapiens) (P22303 whole entry, looked up): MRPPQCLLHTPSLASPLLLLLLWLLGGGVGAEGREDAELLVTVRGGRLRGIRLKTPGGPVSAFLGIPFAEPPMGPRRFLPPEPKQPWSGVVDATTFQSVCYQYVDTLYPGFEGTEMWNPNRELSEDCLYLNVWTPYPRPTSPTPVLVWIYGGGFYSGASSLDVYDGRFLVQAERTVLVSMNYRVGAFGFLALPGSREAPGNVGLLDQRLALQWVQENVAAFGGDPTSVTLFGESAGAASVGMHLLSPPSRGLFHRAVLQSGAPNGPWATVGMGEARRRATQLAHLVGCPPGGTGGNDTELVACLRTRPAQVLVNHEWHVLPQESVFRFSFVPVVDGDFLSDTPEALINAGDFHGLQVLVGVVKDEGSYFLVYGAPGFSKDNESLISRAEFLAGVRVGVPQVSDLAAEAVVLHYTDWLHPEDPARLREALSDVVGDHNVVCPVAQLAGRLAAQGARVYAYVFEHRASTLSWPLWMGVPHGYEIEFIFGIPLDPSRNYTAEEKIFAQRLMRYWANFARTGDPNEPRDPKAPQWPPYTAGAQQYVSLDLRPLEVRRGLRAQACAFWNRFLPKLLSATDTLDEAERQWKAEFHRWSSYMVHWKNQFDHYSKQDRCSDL
How it was run: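 In this cell-based qHTS, attached SH-SY5Y cells were treated with test chemicals for 30 min, after which acetylthiocholine hydrolysis was followed by DTNB colour development over 90 min at 37 C.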

[5] = molecular target: Acetylcholinesterase (Homo sapiens) (UniProt P22303); test: Acetylcholinesterase (AChE) small molecule antagonists: enzyme-based qHTS assay (AID 1347397; calls by dose curve; also: nearly all actives have a fitted effect of over 55% in size); conditions: Potency: AChE enzyme activity inhibition
How it was run: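 rhAChE 50 mU/mL (dispensed) + cpd or DMSO, 30 min RT; add DTNB/acetylthiocholine cocktail, 10 min RT; colorimetric thiocholine readout. qHTS, 1536-well format.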

[6] = molecular target: Acetylcholinesterase (Homo sapiens) (UniProt P22303); test: Acetylcholinesterase (AChE) small molecule antagonists: fluorescence cell-based qHTS assay (AID 1347398; calls by dose curve; also: nearly all actives have a fitted effect of over 50% in size); conditions: Potency: AChE activity
How it was run: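 Read-out is Thiolite Green fluorescence at Ex/Em = 490/520 nm, formed by reaction with thiocholine released when cellular AChE in SH-SY5Y cells hydrolyzes acetylthiocholine. Compounds were preincubated 30 min at 37 C before substrate.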

[7] = molecular target: Acetylcholinesterase (Homo sapiens) (UniProt P22303); test: Acetylcholinesterase (AChE) small molecule antagonists: enzyme-based qHTS assay with human liver microsomes (AID 1347399; calls by dose curve; also: nearly all actives have a fitted effect of over 60% in size); conditions: Potency: qHTS inhibition
How it was run: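 Recombinant human AChE (50 mU/mL in the enzyme mix) and human liver microsomes (0.25 mg/mL final) were preincubated with compound and NADPH (0.25 mg/mL final) for 30 min at 37 C. Acetylthiocholine/DTNB was then added; thiocholine was read colorimetrically after 10 min at room temperature.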

[8] = molecular target: Cytochrome P450 2D6 (Homo sapiens) (UniProt P10635); test: Cytochrome P450 Family 2 Subfamily D Member 6 (CYP2D6) small molecule antagonists: luciferase reporter qHTS assay (AID 1671196); also: nearly all actives have a fitted effect of over 50% in size; also: potency is read from the fitted curve at half-maximal effect
Chain of Cytochrome P450 2D6 (Homo sapiens) (P10635 whole entry, looked up): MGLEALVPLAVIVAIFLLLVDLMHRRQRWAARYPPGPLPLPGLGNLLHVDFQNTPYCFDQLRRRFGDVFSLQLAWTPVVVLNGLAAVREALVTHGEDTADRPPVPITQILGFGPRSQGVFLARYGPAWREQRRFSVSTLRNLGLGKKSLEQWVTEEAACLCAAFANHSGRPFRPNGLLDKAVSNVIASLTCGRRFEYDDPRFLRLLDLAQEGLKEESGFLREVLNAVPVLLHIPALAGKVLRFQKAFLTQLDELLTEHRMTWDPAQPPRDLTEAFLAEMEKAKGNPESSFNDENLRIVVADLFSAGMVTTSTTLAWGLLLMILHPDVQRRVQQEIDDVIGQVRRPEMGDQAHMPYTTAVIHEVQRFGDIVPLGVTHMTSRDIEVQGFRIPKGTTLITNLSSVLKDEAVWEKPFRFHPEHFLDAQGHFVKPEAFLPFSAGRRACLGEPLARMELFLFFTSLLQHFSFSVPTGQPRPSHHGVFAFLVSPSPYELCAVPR
How it was run: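 Luminescence (RLU), read 20 min after detection reagent, indicated CYP2D6 conversion of proluciferin to luciferin during a 1 h NADPH-dependent reaction at room temperature.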

[9] = molecular target: Cytochrome P450 2C19 (Homo sapiens) (UniProt P33261); test: Cytochrome P450 Family 2 Subfamily C Member 19 (CYP2C19) small molecule antagonists: luciferase reporter qHTS assay (AID 1671197); also: nearly all actives have a fitted effect of over 65% in size; also: potency is read from the fitted curve at half-maximal effect
Chain of Cytochrome P450 2C19 (Homo sapiens) (P33261 whole entry, looked up): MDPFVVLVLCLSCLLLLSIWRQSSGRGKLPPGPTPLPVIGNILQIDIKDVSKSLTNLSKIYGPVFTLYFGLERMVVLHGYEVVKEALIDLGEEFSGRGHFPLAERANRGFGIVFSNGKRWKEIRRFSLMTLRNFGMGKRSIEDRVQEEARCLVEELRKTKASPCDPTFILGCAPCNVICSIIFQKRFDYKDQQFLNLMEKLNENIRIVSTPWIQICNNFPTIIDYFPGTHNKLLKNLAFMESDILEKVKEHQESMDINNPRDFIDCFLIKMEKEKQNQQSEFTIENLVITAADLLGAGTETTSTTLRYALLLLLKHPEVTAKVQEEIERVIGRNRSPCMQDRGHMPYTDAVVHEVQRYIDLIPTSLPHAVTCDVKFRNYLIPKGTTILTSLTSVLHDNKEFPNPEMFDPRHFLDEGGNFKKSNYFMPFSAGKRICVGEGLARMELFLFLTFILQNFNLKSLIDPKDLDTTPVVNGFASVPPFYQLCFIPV
How it was run: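 Enzyme-substrate mix with proluciferin substrate (P450-Glo CYP2C19 system) preincubated with compounds 10 min at room temperature; NADPH regeneration solution added, 37C for 1 h; detection reagent stops reaction, luminescence read after 20 min. Ketoconazole positive control.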

[10] = molecular target: Cytochrome P450 2C9 (Homo sapiens) (UniProt P11712); test: Cytochrome P450 Family 2 Subfamily C Member 9 (CYP2C9) small molecule antagonists: luciferase reporter qHTS assay (AID 1671198); also: nearly all actives have a fitted effect of over 50% in size; also: potency is read from the fitted curve at half-maximal effect
Chain of Cytochrome P450 2C9 (Homo sapiens) (P11712 whole entry, looked up): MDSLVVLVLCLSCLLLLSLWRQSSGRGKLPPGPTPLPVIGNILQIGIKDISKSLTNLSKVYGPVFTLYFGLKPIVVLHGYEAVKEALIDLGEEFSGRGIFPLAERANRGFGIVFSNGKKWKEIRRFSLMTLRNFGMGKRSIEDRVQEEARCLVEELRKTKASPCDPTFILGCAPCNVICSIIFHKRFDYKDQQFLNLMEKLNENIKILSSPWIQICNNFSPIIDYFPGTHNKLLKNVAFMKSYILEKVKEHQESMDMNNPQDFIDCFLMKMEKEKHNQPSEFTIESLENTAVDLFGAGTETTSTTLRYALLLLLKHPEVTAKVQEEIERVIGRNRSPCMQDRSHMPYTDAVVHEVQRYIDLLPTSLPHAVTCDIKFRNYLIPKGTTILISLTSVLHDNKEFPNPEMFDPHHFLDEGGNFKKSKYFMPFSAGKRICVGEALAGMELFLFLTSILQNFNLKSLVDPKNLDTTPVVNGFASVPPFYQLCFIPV
How it was run: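 Enzyme-substrate mix preincubated with compound 10 min at room temperature; reaction started with NADPH regeneration solution, 1 h 37C. Luminescent luciferin product read after 20 min detection reagent.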

[11] = molecular target: Voltage-gated inwardly rectifying potassium channel KCNH2 (Homo sapiens) (UniProt Q12809); test: Human Ether-a-go-go-Related Gene (hERG) channel small molecule antagonists: fluorescence cell-based qHTS assay (AID 1671200);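 also: hERG-expressing U2OS cells given a thallium stimulus after FluxOR II dye loading; series mostly up to about 77 µM; nearly all actives have a fitted effect of over 50% in size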
How it was run: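 Cell line hERG-U2OS; dye FluxOR II, 1 h RT dark; Tl+ stimulus; ex 480/em 540 nm, read each second for 2 min.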

[12] = molecular target: Cytochrome P450 3A4 (Homo sapiens) (UniProt P08684); test: Cytochrome P450 Family 3 Subfamily A Member 4 (CYP3A4) small molecule antagonists: luciferase reporter qHTS assay (AID 1671201); also: nearly all actives have a fitted effect of over 50% in size; also: potency is read from the fitted curve at half-maximal effect
Chain of Cytochrome P450 3A4 (Homo sapiens) (P08684 whole entry, looked up): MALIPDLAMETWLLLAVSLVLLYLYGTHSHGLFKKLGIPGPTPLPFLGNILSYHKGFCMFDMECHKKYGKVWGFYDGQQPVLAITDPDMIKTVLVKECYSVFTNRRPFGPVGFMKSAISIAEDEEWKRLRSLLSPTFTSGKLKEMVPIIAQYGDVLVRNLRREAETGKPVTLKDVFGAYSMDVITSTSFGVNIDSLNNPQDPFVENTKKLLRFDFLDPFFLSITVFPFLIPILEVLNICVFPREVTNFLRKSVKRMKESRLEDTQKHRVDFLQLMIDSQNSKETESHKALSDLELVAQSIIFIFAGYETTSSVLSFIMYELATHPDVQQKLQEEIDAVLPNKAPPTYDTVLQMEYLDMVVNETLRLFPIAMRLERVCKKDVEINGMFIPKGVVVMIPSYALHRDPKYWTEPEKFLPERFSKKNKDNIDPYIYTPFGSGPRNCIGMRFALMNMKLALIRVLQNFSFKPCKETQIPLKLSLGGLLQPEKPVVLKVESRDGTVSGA
How it was run: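 Room-temperature assay throughout: 10 min compound–enzyme/substrate preincubation, 1 h reaction after NADPH regeneration solution, 20 min detection. Luciferin formed from proluciferin substrate is quantified by luminescence.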

[13] = Caspase-3/7 induction in CHO-K1 cells by small molecules, qHTS assay (AID 1346980); also: nearly all actives have a fitted effect of over 15% in size
How it was run: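 Luminescent Caspase-Glo 3/7 read (30min, room temperature) quantified apoptosis induction. Cells were wild-type CHO-K1, treated with compound for 17hr at 37 C and 5% CO2.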

[14] = molecular target: Cytochrome P450 1A2 (Homo sapiens) (UniProt P05177); test: Cytochrome P450 Family 1 Subfamily A Member 2 (CYP1A2) small molecule antagonists: luciferase reporter qHTS assay (AID 1671199); also: nearly all actives have a fitted effect of over 50% in size; also: potency is read from the fitted curve at half-maximal effect
Chain of Cytochrome P450 1A2 (Homo sapiens) (P05177 whole entry, looked up): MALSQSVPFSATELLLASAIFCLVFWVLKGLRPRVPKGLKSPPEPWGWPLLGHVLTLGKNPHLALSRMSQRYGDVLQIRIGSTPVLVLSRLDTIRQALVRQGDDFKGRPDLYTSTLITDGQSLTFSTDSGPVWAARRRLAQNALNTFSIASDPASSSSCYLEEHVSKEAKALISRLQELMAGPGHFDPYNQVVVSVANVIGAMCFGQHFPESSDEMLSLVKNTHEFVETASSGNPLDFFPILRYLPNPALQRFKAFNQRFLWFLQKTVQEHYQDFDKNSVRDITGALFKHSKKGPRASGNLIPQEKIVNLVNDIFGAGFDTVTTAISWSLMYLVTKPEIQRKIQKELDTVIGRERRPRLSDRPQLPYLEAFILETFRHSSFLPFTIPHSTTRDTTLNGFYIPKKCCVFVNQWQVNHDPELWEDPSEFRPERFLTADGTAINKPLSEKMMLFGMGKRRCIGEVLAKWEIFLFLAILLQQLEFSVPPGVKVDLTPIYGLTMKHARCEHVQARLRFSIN
How it was run: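 CYP1A2 turnover of a luminogenic substrate was quantified after 1 h with NADPH regeneration at room temperature. Furafylline served as positive control.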

| SMILES | Potency [1] | Potency [2] | max activation [3] | Potency [4] | Potency [5] | Potency [6] | Potency [7] | Potency [8] | Potency [9] | Potency [10] | Potency [11] | Potency [12] | outcome [13] | Potency [14] |
| --- | --- | --- | --- | --- | --- | --- | --- | --- | --- | --- | --- | --- | --- | --- |
| CC1OC(C)OC(C)O1 (stereo not given) | inactive | inactive | -1.58% (inactive) and 0.0541% (inactive) | inactive | inactive | inactive | inactive | inactive | inactive | inactive | inactive | inactive |  |  |
| CCC12COCN1COC2 | inactive | inactive |  |  | inactive | inactive | inactive | inactive | 35.6 µM (active) | inactive | inactive | 40 µM (active) and inactive | inactive | inactive |
| CCC[N+](=O)[O-] | inactive | inactive |  |  | inactive | inactive | inactive | inactive | 27.8 µM (active) |  | inactive | inactive | inactive | inactive |
| CCC(C)(CC)c1cc(NC(=O)c2c(OC)cccc2OC)on1 | inactive | 4.34 µM (active) and 831 nM (active) |  |  | inactive |  | inactive | inactive | 40 µM (active) and 68.3 µM (active) | 35.7 µM (active) and 34.2 µM (active) |  | 799 nM (active) and 1.93 µM (active) | inactive |  |
| CCCN(CCC)c1c([N+](=O)[O-])cc(C(F)(F)F)cc1[N+](=O)[O-] | inactive | 30.6 µM (active) |  |  | inactive |  | inactive | inactive | 39.8 µM (active) and 35.6 µM (active) | 22.4 µM (active) | inactive |  | inactive | 20 µM (active) |
| CC(C)C#N | inactive | inactive |  | inactive | inactive | inactive | inactive | inactive | 67.3 µM (active) and inactive | inactive | inactive | inactive |  | inactive |
| Cn1cc(-c2ccccc2)c(=O)c(-c2cccc(C(F)(F)F)c2)c1 |  | 29.9 µM (active) and 17.2 µM (active) |  |  | inactive |  | inactive |  | 1.95 µM (active) and 2.83 µM (active) | 34.7 µM (active) and 31.7 µM (active) | inactive | 12.3 µM (active) and 12.6 µM (active) |  | 19.5 µM (active) and 17.8 µM (active) |
| C=CCO | inactive | inactive |  |  | inactive |  | inactive | inactive | inactive |  | inactive | inactive |  | inactive |
| c1ccc2c(c1)Oc1ccccc1O2 | inactive | inactive |  | inactive | inactive | inactive | inactive | inactive | inactive |  |  | inactive |  |  |
| CCCN(CCC)N=O | inactive | inactive |  | inactive | inactive |  | inactive | inactive | inactive |  |  | inactive |  | inactive |
| Cc1ccc(N)cc1N | inactive | inactive |  | inactive | inactive | inactive | inactive | 30.9 µM (active) and 31.7 µM (active) | 34.6 µM (active) and 31.7 µM (active) |  |  | 30.9 µM (active) |  | 30.9 µM (active) and 35.6 µM (active) |
| BrCCBr | inactive | inactive |  |  | inactive | inactive | inactive | 43.6 µM (active) and inactive | 69.1 µM (active) and inactive | inactive | inactive | inactive |  | 30.9 µM (active) and inactive |
| Nc1ccccc1C(=O)O | inactive | inactive | -2.88% (inactive) |  | inactive |  | inactive | 63.6 µM (active) and inactive | inactive | inactive |  | inactive |  | 40.1 µM (active) and inactive |
| Cc1ccc(N)cc1Cl | inactive | inactive |  | inactive | inactive |  | inactive |  | 7.18 µM (active) and 11.2 µM (active) |  | inactive |  |  | 1.28 µM (active) and 1.59 µM (active) |
| [N-]=[N+]=[N-] | inactive | inactive |  | inactive | inactive | inactive | inactive | 38.6 µM (active) and inactive | 24.4 µM (active) and 50.2 µM (active) |  |  | inactive |  | 43.3 µM (active) and inactive |
| Nc1ccc(Oc2ccc(N)cc2)cc1 | inactive | 62 µM (active) |  | inactive | inactive | inactive | inactive | 36.1 µM (active) and 31.7 µM (active) | 18.1 µM (active) and 20 µM (active) | 14.4 µM (active) and 8.94 µM (active) | inactive | 18.1 µM (active) and inactive |  | inactive |
| COP(N)(=O)SC (stereo not given) | inactive | inactive |  |  |  |  | inactive | inactive | 39.3 µM (active) and inactive |  | inactive | inactive |  | inactive |
| OC(O)C(Cl)(Cl)Cl | inactive | inactive | -1.41% (inactive) |  |  |  |  | inactive | inactive |  |  | inactive |  | inactive |
| O=c1ccc(=O)[nH][nH]1 | inactive | inactive |  | inactive | inactive |  | inactive | inactive | inactive | inactive |  | inactive |  | inactive |
| CC(Br)C(=O)O (stereo not given) | inactive | inactive |  | inactive | inactive | inactive | inactive | inactive | 45.3 µM (active) |  |  | inactive |  | inactive |
| Nc1ccc(Br)cc1 | inactive | inactive |  |  | inactive | inactive | inactive |  | 50.2 µM (active) and 39.9 µM (active) | 35.5 µM (active) and 35.6 µM (active) |  |  |  | 44.8 µM (active) |
